From the supplement of paper PMC9694430
Where a name gives a salt, the structure may show the parent alone.

What was measured:
Assay in all cases: thermal shift delta Tm vs DMSO control; higher = stronger stabilization (binding)
Settings in all cases: 12.5 µM; protein concentration 2 µM
[1] = tested on: LOC_OS04G57630-cb004
How it was run: (§1)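 Rice kinase domain constructs, made in E. coli and purified, were placed in 96-well plates at 2 μM in 19.5 μl of 100 mM potassium phosphate pH 7.5, 150 mM NaCl, 10% glycerol and 5 × SYPRO Orange, with compound in DMSO. A temperature ramp from 25°C to 95°C at 0.05°C/s was used for differential scanning fluorimetry. The melting temperature shift is a triplicate mean compared with DMSO-only protein, derived from Boltzmann fits.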

[2] = tested on: LOC_OS05G07850-cb002
How it was run: as §1

[3] = tested on: LOC_OS05G16824-cb004
How it was run: as §1

[4] = tested on: LOC_OS05G28520-cb001
How it was run: as §1

[5] = tested on: LOC_OS05G30820-cb001
How it was run: as §1

[6] = tested on: LOC_OS05G43570-cb004
How it was run: as §1

[7] = tested on: LOC_OS06G16330-cb003
How it was run: as §1

[8] = tested on: T1, LOC_OS06G22820-cb001
T1 sequence (whole entry): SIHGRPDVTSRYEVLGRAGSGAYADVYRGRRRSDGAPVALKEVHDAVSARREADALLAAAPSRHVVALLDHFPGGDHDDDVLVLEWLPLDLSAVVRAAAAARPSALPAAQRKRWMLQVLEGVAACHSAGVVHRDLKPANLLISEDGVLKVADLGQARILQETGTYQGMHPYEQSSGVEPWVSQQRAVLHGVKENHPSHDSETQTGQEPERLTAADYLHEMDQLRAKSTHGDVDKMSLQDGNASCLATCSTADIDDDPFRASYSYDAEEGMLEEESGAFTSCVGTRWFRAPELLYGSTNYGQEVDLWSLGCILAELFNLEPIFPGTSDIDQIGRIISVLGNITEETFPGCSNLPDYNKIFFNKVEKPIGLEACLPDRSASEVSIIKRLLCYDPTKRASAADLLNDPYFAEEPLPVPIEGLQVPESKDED
How it was run: as §1

[9] = tested on: LOC_OS07G06570-cb004
How it was run: as §1

[10] = tested on: LOC_OS07G07230-cb001
How it was run: as §1
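Note: purified Escherichia coli-expressed rice kinase domain construct.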

Sequence of LOC_OS06G16330-cb003 (as listed by the source): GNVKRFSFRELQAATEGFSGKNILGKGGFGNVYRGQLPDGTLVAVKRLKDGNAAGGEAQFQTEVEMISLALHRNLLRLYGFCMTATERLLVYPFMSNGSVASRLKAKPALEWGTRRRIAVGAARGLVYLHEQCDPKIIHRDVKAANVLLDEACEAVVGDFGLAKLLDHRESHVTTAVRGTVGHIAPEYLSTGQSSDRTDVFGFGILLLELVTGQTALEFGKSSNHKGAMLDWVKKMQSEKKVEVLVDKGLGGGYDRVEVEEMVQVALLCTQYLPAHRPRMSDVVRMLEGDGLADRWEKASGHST

| SMILES | thermal shift delta Tm [1] [°C] | thermal shift delta Tm [2] [°C] | thermal shift delta Tm [3] [°C] | thermal shift delta Tm [4] [°C] | thermal shift delta Tm [5] [°C] | thermal shift delta Tm [6] [°C] | thermal shift delta Tm [7] [°C] | thermal shift delta Tm [8] [°C] | thermal shift delta Tm [9] [°C] | thermal shift delta Tm [10] [°C] |
| --- | --- | --- | --- | --- | --- | --- | --- | --- | --- | --- |
| COc1ccc(-c2cc3nccn3c(Nc3ncccc3C(N)=O)n2)cc1OC | 1.09 | 10.1 | -0.07 | 0.66 | 0.59 | 0.69 | 4.18 | 0.82 | 0.73 | 0.38 |
| COc1ccc(COc2ccc(Cc3cnc(N)nc3N)cc2OC)cc1 | 0.05 | 0.49 | -1.41 | 0.33 | 0.26 | 0.4 | 1.65 | 0.41 | 0.82 | -0.38 |
| Nc1nc(N)c2nc(-c3cccc(O)c3)c(-c3cccc(O)c3)nc2n1 | 0.04 | 5.27 | -5.41 | 0.94 | 0.79 | 0.92 | 0.76 | 0.53 | 1.54 | 0.2 |
| COc1cc2c(Oc3ccc4[nH]c(C)cc4c3F)ncnc2cc1OCCCN1CCCC1 [Cediranib (AZD2171)] | 0.99 | 1.23 | 1.08 | -0.22 | 0.46 | 0.17 | -0.02 | 0.55 | 0.63 | 0.34 |
| COc1cc2ncnc(Nc3cccc(Cl)c3F)c2cc1OC(=O)N1CCN(C)C[C@H]1C | 0.65 | 9.1 | -0.19 | 0.6 | 0.5 | 0.72 | 2.26 | 0.6 | 1.12 | 0.94 |
| COCC(=O)NC/C=C/c1ccc2ncnc(Nc3ccc(Oc4ccc(C)nc4)c(C)c3)c2c1 | 0.08 | 3.11 | -4.84 | -0.02 | 0.4 | 0.04 | 0.23 | 0.59 | 0.41 | 0.08 |
| CC(C)CCN1c2nc(Nc3cc(F)c(O)c(F)c3)ncc2N(C)C(=O)C1C (stereo not given) | 1.73 | 7.46 | 8.92 | 1 | 1.42 | 0.53 | 3.47 | 1.8 | 3.6 | 0.37 |
| Cc1nc(Nc2cnn(C3CCNCC3)c2)nc2c1N(C)C(=O)c1cc3ccccc3cc1N2C | 0.88 | 6.28 | 3.82 | 0.38 | 0.47 | 0.33 | 1.66 | 0.22 | 0.49 | 0.2 |
| CCCCCCCCCCCCc1ccc(S(=O)(=O)Nc2nncs2)cc1 | -0.02 | 0.11 | -2.07 | 0.11 | 0.45 | 0.64 | 0.11 | 0.75 | 1.23 | 0.24 |
| COc1cc(Nc2ncc(F)c(Nc3ccc4c(n3)NC(=O)C(C)(C)O4)n2)cc(OC)c1OC | 1.55 | 13.2 | 12.2 | 0.56 | 1.19 | 0.37 | 12.2 | 0.02 | 0.43 | 0.41 |
| O=C1NC(=O)[C@@H](c2cn3c4c(cccc24)CCC3)[C@@H]1c1c[nH]c2ccccc12 [Tivantinib (ARQ 197)] | 0.47 | 0.25 | -2.47 | 0.49 | 0.62 | 0.57 | 0.29 | 0.65 | 0.51 | 0.56 |
| CCc1cncnc1N1CCN(Cc2nc3ccc(C(F)(F)F)cc3[nH]2)CC1 | -0.2 | -0.11 | -2.67 | -0.08 | 0.66 | 0.46 | 0.02 | 0.76 | 0.84 | -0.27 |
| NC(=O)c1ccc(N(C(N)=O)c2c(F)cccc2F)nc1-c1ccc(F)cc1F | 0.21 | -0.33 | -5.64 | 0.58 | 0.41 | 0.22 | -0.58 | 0.8 | 1.05 | 0.18 |
| COc1cc(CCc2cc(NC(=O)c3ccc(N4CC(C)NC(C)C4)cc3)n[nH]2)cc(OC)c1 (stereo not given) | 2.33 | 3.41 | 4.73 | 6.65 | 0.59 | 0.4 | 2.54 | 0.35 | 0 | -0.08 |
| Cc1ccc(NC(=O)c2cccc(C(C)(C)C#N)c2)cc1Nc1ccc2ncn(C)c(=O)c2c1 | 0.41 | 0.77 | -1.17 | 0.69 | 0.63 | 0.64 | 0.8 | 0.86 | 0.75 | 0.34 |
| C[C@H]1CNCCCN1S(=O)(=O)c1cccc2cncc(F)c12 [Ripasudil (K-115) hydrochloride dihydrate] | 0.43 | 3.53 | -0.98 | 0.51 | 0.26 | 0.76 | 0.41 | 0.46 | 0.19 | 0.2 |
| CO[C@@H](C)Cn1c(=O)n(C)c2cnc3ccc(-c4cncc(C(C)(C)O)c4)cc3c21 | 0.18 | 4.35 | -0.98 | 0.31 | 0.49 | 0.43 | 0.71 | 0.7 | 0.91 | 0.7 |
| CCc1nc(C(N)=O)c(Nc2ccc(N3CCC(N4CCN(C)CC4)CC3)c(OC)c2)nc1NC1CCOCC1 [Gilteritinib (ASP2215)] | 5.73 | 17.4 | 9.44 | 1.33 | 0.92 | 1.54 | 15.3 | 0.74 | 1.35 | 0.17 |
| Cc1cc([C@@H](C)Nc2ccccc2C(=O)O)c2nc(N3CCOCC3)cc(=O)n2c1 | 0.31 | -0.01 | -0.08 | 0.3 | 0.51 | 0.63 | -0.44 | 0.63 | 1.04 | -0.17 |
